The campaign covered roughly 290,000 compounds. About 1,000 (0.34%) were called active. Cut-off read from the data, not from the text of the source: active = percent response above about 24% (passing the limit was not always enough); inactive = the rest. What follows is part of a selection rich in actives, with near analogues and random picks from the rest.
Test system: MEKK2 (MAP3K2) mutant PB1 domain binding to MEK5, human
Assay: MEK5 binding signal on mutant MEKK2 PB1, primary screen, biochemical, multiplex bead flow cytometry, Alexa488-MEK5 (AID 1530)
Conditions: at 10 µM, hits give high values

SMILES | percent response
COCCNC(=O)/C(C#N)=C/c1cccc(OCc2ccccc2)c1 | 2% (inactive)
CCc1nnc(NC(=O)CSCc2cc(=O)n3cc(C)sc3n2)s1 | 4% (inactive)
CN1CCN(c2nc(Nc3ccc(O)cc3)nc3ccccc23)CC1 | 2% (inactive)
CN(C)CC(O)COc1ccc(C(C)(C)c2ccc(OCC(O)CN(C)C)cc2)cc1 (stereo not given) | 33% (active)
Cc1ccc(NC(=O)C/C(N)=N/O)cc1Cl | 1% (inactive)
O=C(Nc1cccnc1)c1cc(Cl)ccc1Cl | 28% (active)
O=C(CCCN1C(=O)/C(=C\c2ccco2)SC1=S)Nc1cccc2ccccc12 | -3% (inactive)
O=C(CCc1nnc2ccc(NCCCN3CCCC3=O)nn12)NCc1ccccc1Cl | 6% (inactive)
O=C(CSc1nnc(SCc2ccc(Cl)cc2)s1)N/N=C/c1ccccc1Cl | 20% (inactive)
CC(=O)c1ccc(S(=O)(=O)N2CCC3(CC2)OCCO3)cc1 | -1% (inactive)
CN1CCN(CCCNC(=O)c2ccc(/C=C3\Oc4ccccc4N(Cc4ccc(Cl)cc4)C3=O)cc2)CC1 | 48% (active)
O=C(CN1CCN(C(=O)c2ccco2)CC1)Nc1ccc2c(c1)OCO2 | 7% (inactive)
O=C(CCc1nnc2ccc(NCc3ccccc3Cl)nn12)NCC1CCN(C2CCCC2)C1 (stereo not given) | 26% (active)
Nc1nc(Nc2ccccc2)nc(NCCO)c1[N+](=O)[O-] | -1% (inactive)
c1ccc2c(CSCc3nc4ccccc4[nH]3)cccc2c1 | 1% (inactive)
CN(C)CCCNC(=S)N1CCN(c2nc(-c3ccccc3)cs2)CC1 | 25% (active)
Cc1cccn2c(=O)c(/C=C3\SC(=S)N(CC(C)C)C3=O)c(NCCCOC(C)C)nc12 | 97% (active)
CCOc1ccc(NC(=O)CCCCCN2C(=O)[C@@H]3Cc4ccccc4CN3C2=O)cc1 | 0% (inactive)
CC1CCC(NC(=O)c2ccc(N3CCCC3=O)cc2)CC1 (stereo not given) | 6% (inactive)
Cc1ccc(OCC(=O)OC(C)CN(C)Cc2ccccc2)cc1 (stereo not given) | -3% (inactive)

SMILES | percent response
CC(=O)Nc1ccc(-c2nc3ccccc3o2)cc1 | 28% (active)
Cc1cccc(Nc2nc(NCCO)nc(N3CCCC3)n2)c1 | 4% (inactive)
O=C(Nc1nc2ccc([N+](=O)[O-])cc2s1)c1ccc(S(=O)(=O)N2CCCc3ccccc32)cc1 | -5% (inactive)
CC1CCCCN1C(=O)Cn1c(=O)oc2cc(S(=O)(=O)N3CCCCC3)ccc21 (stereo not given) | 2% (inactive)
Cc1cccc(NC(=O)c2cccc(C(F)(F)F)c2)c1 | -2% (inactive)
CCOc1ccccc1NC(=O)Cn1ncc2ccc([N+](=O)[O-])cc21 | 3% (inactive)
O=C(CCCN1C(=O)/C(=C/c2ccco2)SC1=S)Nc1ccccc1 | 0% (inactive)
COCCCNC(=S)N1CCN(c2nc(-c3cccc(OC)c3)cs2)CC1 | -4% (inactive)
CCN1CCN(c2ccc(S(=O)(=O)N3CCCCC3)cc2NC(=O)Cc2c(Cl)cccc2Cl)CC1 | 24% (active)
OC(CNCC1CCCO1)Cn1c2ccc(Br)cc2c2cc(Br)ccc21 (stereo not given) | 40% (active)
Cc1ccc(S(=O)(=O)NCC(=O)N2CCOCCOCCOCCOCC2)cc1 | -7% (inactive)
COC(=O)c1ccc(CNC(=O)C2CCC(=O)N(Cc3cccc(F)c3)C2)cc1 (stereo not given) | 4% (inactive)
Cc1cccc(NC(=O)Nc2cccc(Oc3c(F)c(F)c(F)c(F)c3F)c2)c1 | 56% (active)
CC1(C)Cc2ccccc2/C(=C/C(=O)c2ccccc2)N1 | 3% (inactive)
N=C(N)SCc1cccc2ccccc12 | 91% (active)
CCCNC(=O)c1ccc(Cl)c(Cl)c1 | -1% (inactive)
CCCN1CCN(C(=O)CCCNC(=O)c2ccc(Cl)cc2)CC1 | -2% (inactive)
COc1cccc2sc(N(CCCN(C)C)C(=O)C(c3ccccc3)c3ccccc3)nc12 | 22% (inactive)
Cc1ccc2c(c1)C1CN(C)CCC1N2C(=S)Nc1ccc(OC(F)F)cc1 (stereo not given) | 5% (inactive)
Cc1ccc(NC(=S)N(CCCN2CCC(C)CC2)Cc2ccco2)cc1 | -2% (inactive)

SMILES | percent response
CCOC(=O)C1C(c2ccc(O)cc2)NC(=O)NC1(O)C(F)(F)F (stereo not given) | 20% (inactive)
CN(C)CCCNC(=O)c1cc(C(=O)Cc2ccc(Cl)cc2)c[nH]1 | 27% (active)
O=C(Nc1cccnc1)c1cc([N+](=O)[O-])ccc1Cl | 6% (inactive)
CC(C)OCCCNC(=O)C1CC(=O)N(C2CCCCCCC2)C1 (stereo not given) | 10% (inactive)
CCOc1ccc(C(=O)Nc2c3c(nn2-c2ccccc2)CS(=O)(=O)C3)cc1 | 6% (inactive)
COc1ccc(S(=O)(=O)/N=C2\C=C(NS(=O)(=O)c3ccccc3)C(=O)c3ccccc32)cc1 | -2% (inactive)
Cc1ccc2c(C)c(C(=O)N(C)Cc3ccncn3)oc2c1C | 0% (inactive)
CCn1cc(CN2CCC(C(=O)Nc3cccc(-c4cccc(Cl)c4)c3)CC2)cn1 | 21% (inactive)
Cc1ccc(C(=O)c2coc3ccc(O)c(CN(C)C)c23)cc1 | 11% (inactive)
Cc1ccc(NC(=O)COc2ccc(-n3ccnc3)cc2)cc1Cl | 27% (active)
O=C(CN(C(=O)CCC(=O)Nc1nccs1)c1ccc(F)cc1)NCc1ccc2c(c1)OCO2 | -3% (inactive)
CCn1c(CNC(=O)c2cc(OC)c(OC)c(OC)c2)cc2cc(C)ccc21 | -6% (inactive)
CCN(CC(=O)Nc1ccc2c(c1)OCO2)S(=O)(=O)c1ccccc1 | -3% (inactive)
Cc1ccc(S(=O)(=O)NC(=O)N2CCCN(Cc3ccc(F)cc3)CC2)cc1 | -4% (inactive)
O=C(N/N=C/c1cccc(O)c1)c1cc2c(ccc3ccccc32)o1 | 0% (inactive)
O=C(CCN1C(=O)c2ccccc2C1=O)NCCN1CCOCC1 | -3% (inactive)
O=C(Nc1cccnc1)c1ccc(Cl)cc1[N+](=O)[O-] | 2% (inactive)
O=C(OCc1cc(Cl)ccc1OC(F)F)c1cccnc1 | 152% (active)
CN(C)CCCNC(=S)N1CCC(c2nc3ccccc3[nH]2)CC1 | 4% (inactive)
CCOC(=O)N1CCN(Cc2nnc(-c3ccccc3Cl)o2)CC1 | 8% (inactive)
